# Experimental data published in PubChem BioAssay (NCI).
# Compounds without any hit were thinned out: in the full panel of roughly 79,000, 15% have a hit. Unmarked numbers belong to inactive results. Activity calls are given as the source filed them. No stated cut-off is given here; in the data, active means growth inhibition above about 70%; inactive means the rest.
# Legend:
# [1] = NCI Yeast Anticancer Drug Screen. Data for the rad50 strain (AID 155);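 further: 0% = growth of vehicle-only cultures of the same strain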; details: S. cerevisiae rad50 strain growth inhibition; at 50.0 µM; hits give high values
# How it was run: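 Genetically altered yeast (DNA repair pathway); compound treatment; growth inhibition vs vehicle ctrl.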
# [2] = NCI Yeast Anticancer Drug Screen. Data for the mec2-1 strain (AID 157); details: S. cerevisiae mec2-1 strain, at 50.0 µM, hits give high values
# How it was run: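 Strain: mec2-1 (DNA repair/cell cycle alteration). Compound exposure, then growth measured; inhibition expressed relative to vehicle.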
# [3] = NCI Yeast Anticancer Drug Screen. Data for the sgs1 mgt1 strain (AID 161);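 further: 0% = growth of cultures given vehicle only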; details: S. cerevisiae sgs1 mgt1 strain, at 50.0 µM, hits give high values
# How it was run: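 Mutant yeast exposed to compound; growth scored against vehicle-only wells.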
# [4] = NCI Yeast Anticancer Drug Screen. Data for the cln2 rad14 strain (AID 165);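 further: 0% = growth equal to vehicle treated cultures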; details: S. cerevisiae cln2 rad14 strain, at 50.0 µM, hits give high values
# How it was run: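 Compounds are applied to the cln2 rad14 yeast strain, and growth is then compared with that of vehicle-treated cultures to give inhibition.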
# [5] = NCI Yeast Anticancer Drug Screen. Data for the bub3 strain (AID 167); details: S. cerevisiae bub3 mutant strain, at 50.0 µM, hits give high values
# How it was run: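 Yeast carrying a defined mutation is treated with each compound, and growth is compared with that of vehicle-exposed cells to give inhibition.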
# [6] = NCI Yeast Anticancer Drug Screen. Data for the mlh1 rad18 strain (AID 175); details: S. cerevisiae mlh1 rad18 strain growth inhibition; at 50.0 µM; hits give high values
# How it was run: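 Read-out is yeast growth inhibition, calculated against vehicle-only controls. The compound was applied to a strain engineered with DNA damage repair alterations.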
SMILES,growth inhibition [1],growth inhibition [2],growth inhibition [3],growth inhibition [4],growth inhibition [5],growth inhibition [6]
Brc1cccc(-c2nnc(-c3ccc4ccccc4c3)o2)c1,-5.85%,-29.5%,6%,11.4%,-9%,-2.25%
CC(C)Cn1cnc2c(SCc3ccccn3)nc(N)nc21,-6.45%,-17.4%,-10.2%,-30.6%,-48.5%,-17.4%
CN(C)c1ccccc1C1CCCCCC1O (stereo unspecified),15.8%,6.1%,17.9%,20.1%,-22.3%,8.95%
CCCN(CCCC(NC(C)=O)C(=O)NCc1ccccc1)C(=O)NC (stereo unspecified),-11.1%,-18.8%,-28.4%,1.2%,-4.65%,-45.3%
CC(=O)Oc1ccc2c(c1)CC[C@@H]1C2[C@@H](O[N+](=O)[O-])C[C@@]2(C)C1CC[C@@H]2O[N+](=O)[O-] (stereo partly specified),24.4%,7.9%,15.2%,10.1%,10.1%,14.8%
CCN(CC)CCn1c(C(C)(C)C)nc2ccccc21,-9.15%,-20.8%,-24.1%,-6.25%,-15.8%,-10.9%
O=C1OC(c2cccc([N+](=O)[O-])c2)=N/C1=C\c1ccccc1,17.2%,12.1%,14.6%,18.4%,15.3%,24.6%
CCOc1ccc(-c2nc(-c3oc4ccccc4c(=O)c3OC(C)=O)cs2)cc1,-5.25%,1%,1.85%,-2.85%,-5.9%,9.4%
CC(=O)OC1OC(c2ccoc2)C[C@@]12C1CCC3O[C@]3(C)[C@]1(C)C[C@H](OC(C)=O)[C@H]2C (stereo partly specified),-0.5%,-14.5%,-41.5%,-13.6%,-32.1%,-13.2%
CCN(CC)C(=O)N1CCN(c2ccccc2)CC1,-1.4%,12.3%,-4.95%,5.65%,3.45%,-23.8%
Cc1ccc(Nc2c3ccccc3nc3ccccc23)cc1C,98.8% (active),95.8% (active),97.7% (active),90.6% (active),90.2% (active),98.5% (active)
CCNC(=O)[B-][N+](C)(C)C,6.75%,0.05%,3.75%,35.4%,-12.4%,4.5%
Cc1ccc2c(c1)SC(c1cc3c(cc1Br)OCO3)S2 (stereo unspecified),-10.7%,-22.1%,4.65%,34.9%,32.5%,-18.4%
CCOC(=O)c1ccc(C)cc1F,-1.85%,2.3%,0.2%,-38.6%,-7.8%,7.65%
CC(=O)OCc1nc2ncnc(N)c2[nH]1,0.5%,-5.65%,-11.4%,-52.4%,-3.4%,-4.9%
O=C1CN(c2ccccc2)C(=O)CN1/N=C/c1ccc[nH]1,-27.4%,-7.55%,-4.9%,-21.4%,-7.7%,-13.4%
COC(=O)OC(C#N)c1cccc([N+](=O)[O-])c1 (stereo unspecified),15.8%,8.8%,6.2%,-13.7%,-3.9%,9%
CC(=O)c1ccccc1Cc1cccc2c(Cl)cccc12,4.55%,6.05%,10.1%,-0.95%,1.85%,18.6%
CSC1(C)C(=O)Nc2cccc([N+](=O)[O-])c21 (stereo unspecified),-9.85%,-20.1%,1%,-7.5%,11.8%,2.45%
CC(C)(Cc1ccccc1)C(=C=C=C=C(c1ccccc1)C(C)(C)Cc1ccccc1)c1ccccc1,-14.8%,-3.7%,-32.2%,5.9%,2.95%,-15.7%
CN(C)c1ccc(-c2c(C#N)c(O)n(NS(=O)(=O)c3ccccc3)c(=O)c2C#N)cc1,-28.9%,-10.7%,-14.2%,13.9%,-21.4%,-14.2%

SMILES,growth inhibition [1],growth inhibition [2],growth inhibition [3],growth inhibition [4],growth inhibition [5],growth inhibition [6]
CCOC(=O)C(C(=O)OCC)n1c(=O)c2c(ncn2C)n(C)c1=O,13.2%,-0.55%,-16.8%,16.1%,13%,10.3%
O=[N+]([O-])c1ccc(Oc2c3ccccc3nc3ccccc23)cc1,11.3%,-3.7%,19.6%,-1.8%,-1.4%,14.4%
CCCCSc1nc2c([nH]1)c(=O)n(C)c(=O)n2C,-0.75%,2.8%,4.3%,-34.5%,22.9%,1.5%
CCN(CC)S(=O)(=O)c1ccc(S(C)(=O)=O)cc1,-19.8%,-10.9%,-8.05%,-60.1%,8.35%,-14.2%
NN1CCOC1=O,1.4%,-35.9%,11.7%,-2.9%,-14.1%,-1.7%
COP(=O)(OC)C(Cc1cn(C(C)=O)c2ccccc12)C(=O)O (stereo unspecified),-53.3%,-69.5%,-56.8%,-25.1%,-27.4%,-37.5%
CC1(C)CC(=O)C(/C=N/C(=S)NC2CCCCC2)=C(O)C1,-13.2%,-20.1%,-31.5%,10.6%,-7.7%,-8%
COc1ccc(OC)c2nc3c(C(=O)NCCN(C)C)cccc3nc12,-15.7%,-25.5%,-55.7%,-35.2%,-31.4%,-68.1%
O=c1[nH]cc(C2OCC(O)C(O)C2O)c(=O)[nH]1 (stereo unspecified),1.45%,-14.4%,0.5%,1.95%,-19.1%,-32.5%
CCCC1CN2CCc3cc(OC)c(OC)cc3C2CC1=O (stereo unspecified),4.6%,23.6%,41.1%,12.4%,41.1%,39.8%
CC1(c2ccccc2)OC1(C)c1ccccc1 (stereo unspecified),5.7%,-5.6%,-7.65%,-17.1%,21.1%,28.8%
Nc1ccc(F)c(F)c1,4.3%,-6.65%,14.2%,-20%,2.65%,13.8%
CC(C)CNC(=O)Nc1ccccc1C(F)(F)F,-6.5%,-8.4%,-23.6%,-4.55%,7.7%,-14.4%
Cc1cccc(C(=O)OCCCl)c1,15.6%,-7.5%,8.3%,-29.1%,5%,5.2%
CCc1n[nH]c(=O)n1N1C(=O)C2CCCCC2C1=O (stereo unspecified),16.1%,-20.5%,35.1%,6.5%,3.2%,-25.9%
O=S(=O)(O)CCNC(=S)C(=S)NCCS(=O)(=O)O,29.1%,14.2%,7.75%,6.2%,8.7%,5.7%
O=C(Nc1ccc(Cl)cc1)OCCN(CCOC(=O)Nc1ccc(Cl)cc1)C(=O)Nc1ccc(Cl)cc1,19.3%,-19.1%,1.65%,-3.25%,-7.8%,9.15%
CC(SCCNC(N)=O)C(N)=O (stereo unspecified),-16.1%,-7.8%,-6.6%,-28.4%,7.25%,-14.4%
CN(C)C1=C(c2ccccc2)C(=O)C(c2ccccc2)=C1c1ccccc1,39.8%,3.25%,22.1%,-32.3%,7.05%,13.3%
CCOc1ccc(NC=O)cc1,0.75%,8.45%,5.2%,-3.55%,18.5%,-11.3%
